Measurements taken from PubChem BioAssay (Tox21).
Values joined by “and” are separate entries in the source; they are usually repeats but may differ in a detail not shown here. Identical values can stand only once. Records with an inconclusive call do not appear. Where a structure was tested more than once in an assay, its records may differ in their call. Active and inactive are the calls of the source. Unless noted, the call rests on the fitted dose curve; in most records, active means well fitted curve in the direction sought with a large enough effect in the repeat runs; inconclusive means weak or mixed curves; inactive means no such curve, though single readings can be large; an effect the other way counts as inactive or inconclusive.

Columns and labels:
[1] = qHTS assay to identify small molecule antagonists of the estrogen receptor alpha (ER-alpha) signaling pathway using the BG1 cell line in the presence of 0.1 nM 17-beta-estradiol - cell viability counter screen (AID 1259241); further: nearly all actives have a fitted effect of over 40% in size
In short: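 Measures cytotoxicity alongside the ER-alpha antagonist readout: VM7Luc4E2 cells, charcoal-stripped serum, 0.1 nM 17beta-estradiol final, 22 hr compound incubation at 37C, CellTiter-Fluor fluorescence.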

[2] = qHTS assay to identify small molecule antagonists of the androgen receptor (AR) signaling pathway using the MDA cell line in the presence of 0.5 nM R1881 - cell viability counter screen (AID 1259242); further: nearly all actives have a fitted effect of over 45% in size; further: potency means the concentration at half of the fitted maximal effect
In short: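 Viability of MDA-kb2 cells was multiplexed with the luciferase AR readout; after 16 hr with compounds and R1881 at 0.5 nM final, CellTiter-Fluor fluorescence was recorded.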

[3] = qHTS assay to identify small molecule phospholipidosis (PLD) inducers (AID 1259344; active means well fitted curve in the direction sought with a large enough effect; an effect the other way counts as inactive or inconclusive)
In short: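 HepG2 cells on collagen I, attached 4 h at 37 C, were co-treated with compound and LipidTOX Red dye for 24 h at 37 C, then fixed with paraformaldehyde plus Hoechst 33342 and imaged by high-content microscopy for phospholipid accumulation.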

[4] = qHTS assay to identify small molecule HDAC inhibitors (AID 1259364); further: potency means the concentration at half of the fitted maximal effect;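 further: wild-type HCT-116 cells with endogenous class I/II HDAC activity; nearly all actives have a fitted effect of over 45% in size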; on activity change, negative = inhibition: top concentration of the series differs between compounds
In short: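 Read-out: luminescence of HDAC-Glo I/II reagent, 30 min RT, reflecting class I/II deacetylase activity in whole HCT-116 cells pre-exposed 2 h to DMSO-dissolved compounds.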

[5] = qHTS assay to identify small molecule HDAC inhibitors - cell viability counter screen (AID 1259365); further: series mostly up to about 92 µM; nearly all actives have a fitted effect of over 50% in size
In short: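 Following a 2hr exposure of overnight-plated wild-type HCT-116 cells to DMSO-delivered compounds, CellTiter-Glo was added and luminescence recorded after 30min at room temperature.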

[6] = qHTS assay to identify small molecule agonists of the sonic hedgehog signaling (Shh) pathway - cell viability counter screen (AID 1259366); further: nearly all actives have a fitted effect of over 50% in size
In short: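 After a 4hr attachment at 37C, NIH/3T3 cells bearing an integrated Gli1-driven luciferase reporter were dosed with compounds. Treatment lasted 24hr, with the final hour including CellTiter-Fluor for a fluorescence viability measurement.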

[7] = qHTS assay to identify small molecule antagonists of the sonic hedgehog signaling (Shh) pathway - cell viability counter screen (AID 1259367); further: nearly all actives have a fitted effect of over 55% in size; further: potency means the concentration at half of the fitted maximal effect
In short: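 NIH/3T3-derived Gli1-Luc reporter cells (2,000 per well) rested 4 hr at 37 C, then received DMSO compounds plus conditioned medium. After 23 hr of treatment, CellTiter-Fluor was added for 1 hr at 37C and fluorescence read.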

[8] = qHTS assay to identify small molecule agonists of the sonic hedgehog signaling (Shh) pathway (AID 1259368; calls by dose curve;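 further: NIH/3T3-derived 3T3Gli1-Luc cells carrying a stable Gli1-driven firefly luciferase reporter; series mostly up to about 92 µM; nearly all actives have a fitted effect of over 15% in size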)
In short: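 A Gli1 transcriptional response element controlled firefly luciferase in 3T3Gli1-Luc cells. Compounds and a positive control were added 4 hr after plating, and cells were incubated a further 24 hr at 37 C before luminescence detection.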
On the % scale 0 is the no-effect control and ±100 the full control effect.

C=CCN1CC[C@]23c4c5ccc(O)c4O[C@H]2C(=O)CC[C@@]3(O)[C@H]1C5
inactive: Potency [1] | Potency [2] | outcome [3] | Potency [4] | Potency [5] | Potency [6] | Potency [7] | Potency [8]

CCOS(C)(=O)=O
inactive: Potency [1] | Potency [2] | Potency [4] | Potency [5] | Potency [6] | Potency [7] | Potency [8]

CCOC(=O)[C@]1(c2ccccc2)Oc2ccccc2[C@@H]1N
inactive: Potency [1] | Potency [2] | Potency [4] | Potency [5] | Potency [6] | Potency [7] | Potency [8]

O=S(=O)(O)C(F)(F)C(F)(F)C(F)(F)C(F)(F)F
inactive: Potency [1] | Potency [2] | Potency [4] | Potency [5] | Potency [6] | Potency [7]

[CH3][Sn]([CH3])([Cl])[Cl]
inactive: Potency [1] | Potency [2] | Potency [4] | Potency [5] | Potency [6]

O=C1NCN(c2ccccc2)C12CCN(CCCOc1ccc(F)cc1)CC2
inactive: Potency [1] | Potency [2] | outcome [3] | Potency [4] | Potency [5] | Potency [8]

O=C(O)c1ccccc1C(=O)Nc1cccc2ccccc12
inactive: Potency [1] | Potency [2] | Potency [4] | Potency [5] | Potency [6] | Potency [7] | Potency [8]

COC(N)=O
inactive: Potency [1] | Potency [2] | Potency [4] | Potency [5] | Potency [6] | Potency [7]

C#CCOC(C(=O)OCCN(C)C)(c1ccccc1)c1ccccc1
inactive: Potency [1] | Potency [2] | outcome [3] | Potency [4] | Potency [5] | Potency [6] | Potency [7] | Potency [8]

CCC(COC(=O)c1cc(OC)c(OC)c(OC)c1)(c1ccccc1)N(C)C (configuration not stated)
inactive: Potency [1] | Potency [2] | outcome [3] | Potency [4] | Potency [5] | Potency [6] | Potency [8]

Cn1cc[n+](C)c1 (tested in a mixture with another compound)
inactive: Potency [1] | Potency [2] | Potency [4] | Potency [5] | Potency [6] | Potency [7]

CC(C)(Cl)[N+](=O)[O-]
inactive: Potency [1] | Potency [2] | Potency [4] | Potency [5] | Potency [6] | Potency [7]

CCC(Br)(CC)C(=O)NC(N)=O
inactive: Potency [1] | Potency [2] | Potency [4] | Potency [5] | Potency [6] | Potency [7] | Potency [8]

CC(=O)c1cc2c(cc1C)C(C)(C)C(C)CC2(C)C (configuration not stated)
inactive: Potency [1] | Potency [2] | Potency [4] | Potency [5] | Potency [6] | Potency [7] | Potency [8]

O=C1c2ccccc2C(=O)C1C(=O)C(c1ccccc1)c1ccccc1
inactive: Potency [1] | Potency [2] | outcome [3] | Potency [4] | Potency [5] | Potency [6] | Potency [7] | Potency [8]

NCC(CC(=O)O)c1ccc(Cl)cc1 (configuration not stated)
inactive: activity change, negative = cytotoxicity [1] 0.211% [at 0.349 µM] | viability change, negative = cytotoxic [2] 0.181% [at 0.349 µM] | outcome [3] | activity change, negative = inhibition [4] 13.2% [at 0.349 µM] | activity change, negative = cytotoxicity [5] -1.28% [at 0.349 µM] | viability change, negative = cytotoxic [6] 4.25% [at 0.349 µM] | viability change, negative = cytotoxic [7] 1.24% [at 0.349 µM] | activity change [8] -1.29% [at 0.349 µM, stronger effect = higher value]

CCCCCCCCOC(=O)c1ccc(C(=O)OCCCCCCCC)c(C(=O)OCCCCCCCC)c1
inactive: Potency [1] | Potency [2] | Potency [4] | Potency [5] | Potency [6] | Potency [7] | Potency [8]

O=Cc1ccc2c(c1)OCO2
inactive: Potency [1] | Potency [2] | Potency [4] | Potency [5] | Potency [6] | Potency [7] | Potency [8]

BrCC(Br)C1CCC(Br)C(Br)C1 (configuration not stated)
inactive: Potency [1] | Potency [2] | Potency [4] | Potency [5] | Potency [6] | Potency [7]

COC(=O)C(Br)CBr (configuration not stated)
inactive: Potency [1] | Potency [2] | Potency [4] | Potency [5] | Potency [6] | Potency [7] | Potency [8]

C=COC(C)=O
inactive: Potency [1] | Potency [2] | Potency [4] | Potency [5] | Potency [6] | Potency [7]

Cl/C=C\C[N+]12CN3CN(CN(C3)C1)C2
inactive: Potency [1] | Potency [2] | Potency [4] | Potency [5] | Potency [6] | Potency [7] | Potency [8]

CC1C(=O)C[C@]2(C(C)C)C[C@H]12 (some centres not stated)
inactive: Potency [1] | Potency [2] | Potency [4] | Potency [5] | Potency [6] | Potency [7] | Potency [8]

CCCCCCC#N
inactive: Potency [1] | Potency [2] | Potency [4] | Potency [5] | Potency [6] | Potency [8]

CC(C)=CCOc1c2occc2cc2ccc(=O)oc12
inactive: Potency [1] | Potency [2] | Potency [4] | Potency [5] | Potency [6] | Potency [7] | Potency [8]

C/C=C/C=O
inactive: Potency [1] | Potency [2] | Potency [4] | Potency [5] | Potency [6] | Potency [7] | Potency [8]

CC(C)O.CC(C)O.OCCN(CCO)CCO.OCCN(CCO)CCO.[Ti]
inactive: Potency [1] | Potency [2] | Potency [4] | Potency [5] | Potency [6] | Potency [7] | Potency [8]

CC(C)(OO)c1ccccc1
inactive: Potency [1] | Potency [2] | Potency [4] | Potency [5] | Potency [6] | Potency [7] | Potency [8]

CC(Cl)Cl
inactive: Potency [1] | Potency [2] | Potency [4] | Potency [5] | Potency [6] | Potency [8]

C=CC(=O)OC(C)(C)C
inactive: Potency [1] | Potency [2] | Potency [4] | Potency [5] | Potency [6] | Potency [7] | Potency [8]

[O-][Cl+]O
inactive: Potency [1] | Potency [2] | Potency [4] | Potency [5] | Potency [6] | Potency [7] | Potency [8]

COc1nn(C(=O)NS(=O)(=O)c2ccccc2OC(F)(F)F)c(=O)n1C
inactive: Potency [1] | Potency [2] | Potency [4] | Potency [5] | Potency [6] | Potency [7] | Potency [8]

CCCC(=O)Cl
inactive: Potency [1] | Potency [2] | Potency [4] | Potency [5] | Potency [6] | Potency [7] | Potency [8]

O=S(=O)(Cl)c1ccccc1
inactive: Potency [1] | Potency [2] | Potency [4] | Potency [5] | Potency [6] | Potency [7] | Potency [8]

Nc1nc(=S)[nH][nH]1
inactive: Potency [1] | Potency [2] | Potency [4] | Potency [5] | Potency [6] | Potency [7] | Potency [8]

CCCC(Cn1cncn1)c1ccc(Cl)cc1Cl (configuration not stated)
inactive: Potency [1] | Potency [2] | Potency [4] | Potency [5] | Potency [6] | Potency [7] | Potency [8]

O=C(O)C(F)(F)C(F)(F)C(F)(F)C(F)(F)C(F)(F)C(F)(F)C(F)(F)C(F)(F)C(F)(F)F
inactive: Potency [1] | Potency [2] | Potency [4] | Potency [5] | Potency [6] | Potency [8]

Oc1ccc(Cl)c(Cl)c1Cl
inactive: Potency [1] | Potency [2] | Potency [4] | Potency [5] | Potency [6] | Potency [7] | Potency [8]

CCCCOC(=O)c1ccccc1C(=O)OCc1ccccc1
inactive and 48.6 µM (active): Potency [7]
inactive: Potency [1] | Potency [2] | Potency [5] | Potency [6] | Potency [8]
inactive and 17.2 µM (active): Potency [4]

O=[Se]=O
inactive: Potency [1] | Potency [4] | Potency [5] | Potency [6] | Potency [7] | Potency [8]
active: Potency [2] 12.1 µM

CCC(Cl)CCl (configuration not stated)
inactive: Potency [1] | Potency [2] | Potency [4] | Potency [5] | Potency [6] | Potency [8]

C(=NC1CCCCC1)=NC1CCCCC1
inactive: Potency [1] | Potency [4] | Potency [5] | Potency [6] | Potency [7] | Potency [8]
active: Potency [2] 8.69 µM

Clc1cccc2ccccc12
inactive: Potency [1] | Potency [2] | Potency [4] | Potency [5] | Potency [6] | Potency [7] | Potency [8]
